Screening data (PubChem BioAssay)
uPA generation = cell surface uPA generation inhibition; Potency, µM (series often up to 38.3 µM), most hits filed as inhibitors; 330,000 tested, 0.31% active; AID 540303; cell surface uPA generation assay, qHTS; active means well fitted inhibition curve with a large enough effect; inconclusive means small, poorly fitted or top-dose-only effect; inactive means no such curve, though single readings can be large or run the other way; tested in mouse RAW 264.7 cells; further: nearly all actives have a fitted effect of over 55% in size
IL1B secr inh = inhibitors of inflammasome signaling (IL-1 beta secretion); THP-1 LPS/ATP IL-1B secretion, AlphaLISA, 16 h; active compounds read low; activity change, % at 57.5 µM; 360,000 tested, 4.7% active; AID 743279; in the data active means activity change below about -50%; inconclusive means mostly about -30% to -49%
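THP-1 cells pretreated 1 hr with compounds (up to 57.5 uM final), then stimulated with LPS (250 ng/mL final) plus ATP (1.25 mM final); secreted IL-1B measured by AlphaLISA after 16 hr, decreased signal indicating inhibition.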
HT1080NT lethal = kills 2HG-producing HT-1080-NT fibrosarcoma cells; AID 686970; Potency, µM (doses to about 46.1 µM), usual class: cytotoxic; 360,000 tested, 1.6% active; HT-1080-NT fibrosarcoma viability, CellTiter-Glo ATP luminescence, 48 h;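 further: NT is the 2HG producing partner of a matched IDH1 knockdown line; nearly all actives have a fitted effect of over 55% in size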
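HT-1080-NT; 750 cells/well; 5% FBS RPMI; 48 h compound, 37 degrees C; CellTiter-Glo luminescence; curve fitting and curve-class assignment.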
DT40 TDP1 no CPT = qHTS for Inhibitors of human tyrosyl-DNA phosphodiesterase 1 (TDP1): qHTS in cells in absence of CPT; DT40 Tdp1-/- hTDP1 cells, no CPT, ATP luminescence, 48 h; Potency, µM (doses to about 46.2 µM), most hits filed as inhibitors; 420,000 tested, 15% active; AID 686978, 2013; further: nearly all actives have a fitted effect of over 55% in size
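Chicken DT40 Tdp1-/- cells complemented with human TDP1, screened without camptothecin (DMSO vehicle only), 400 cells/well. Compounds pin-transferred, cells incubated at 37 °C for at least 48 hr. Growth read as ATP-dependent luminescence (CellTiter-Glo, 30 min at RT).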
HT1080 IDH1KD tx = HT-1080 IDH1 knockdown cell toxicity (counter line); 360,000 tested, 2% active; Potency, µM (highest dose often 46.1 µM), usual class: cytotoxic; HT-1080 IDH1 knockdown viability, ATP luminescence, 48 h
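Knockdown cells (IDH1KD HT-1080) received compounds 2 h after plating at 750 cells/well and were kept 48 h at 37 °C in 5% FBS RPMI. A CellTiter-Glo luminescence read gave % activity for curve fitting.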
DT40 TDP1 CPT = DT40-hTDP1 cell growth loss with CPT; chicken DT40 Tdp1-/-;hTDP1 cells + 20 nM CPT, ATP luminescence, 48 h; Potency, µM (titrated, usually from 46.2 µM), actives largely listed as inhibitors; 420,000 tested, 12% active; AID 686979; further: nearly all actives have a fitted effect of over 55% in size
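Cell growth measured by CellTiter-Glo luminescence after a minimum 48 h, 37 C compound exposure with 20 nM CPT in Tdp1-knockout DT40 cells stably expressing hTDP1, seeded 400/well; qHTS titration format.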
A number is an active result; i = inactive; ? = inconclusive; nt = not tested or not shown; [ ] = dose if it differs, or a comment. Sampled rows, rich in hits. Any-hit rate of the full collection: about 19%. Unless noted, the call rests on the fitted dose curve; in most records, active means well fitted curve in the direction sought with a large enough effect; inconclusive means small, poorly fitted or top-dose-only effect, or another doubt; inactive means no such curve, though single readings can be large; an effect the other way counts as inactive or inconclusive.

SMILES | uPA generation | IL1B secr inh | HT1080NT lethal | DT40 TDP1 no CPT | HT1080 IDH1KD tx | DT40 TDP1 CPT
COc1ccc(C2=C/C(=C\c3cccc(OC(C)=O)c3)C(=O)O2)cc1 | i | i | i | ? | i | ?
COc1ccc(CCNC(=O)CCCn2c(=O)c3ccccc3n(Cc3c(C)cc(C)cc3C)c2=O)cc1OC | nt | nt | nt | i | nt | i
O=C(NCC(c1cccnc1)N1CCN(Cc2ccccc2)CC1)C(=O)Nc1cccc(Cl)c1 (stereo not drawn) | nt | nt | nt | 13µM | nt | 15µM
CCN1CCc2c(sc(N)c2C(N)=O)C1 | i | i | i | 23.1µM | i | ?
C(#Cc1ccccc1)CN1CCCCC1 | i | i | i | i | i | i
O=C(NCCc1ccccc1)c1ccc(Cn2c(SCc3ccc(F)cc3)nc3cccnc32)cc1 | nt | nt | nt | i | nt | ?
CC(=O)c1ccc(N2CCC(C)CC2)c(F)c1 | i | i | i | i | i | i
CC(=O)c1cccc(-c2ccnc3c2CC(C(=O)Nc2cccc(Oc4ccccc4)c2)O3)c1 (stereo not drawn) | nt | i | i | ? | i | ?
Cc1cc(C)nc(/N=C(\N)Nc2cc([N+](=O)[O-])ccc2C)n1 | i | nt | i | i | i | ?
CCC/C=N/NC(=O)c1cc(-c2ccccc2)nc2ccccc12 | i | i | i | ? | i | i
CC(C)(O)c1ccc2c(c1)CCC1C(C)(C(=O)O)CCCC21C (stereo not drawn) | i | i | i | i | i | i
CCc1nc2ccc(C(=O)NCc3ccccc3OC)cn2c1N(CC)CCN(C)C | nt | ? | i | i | i | i
CC(=O)Nc1ccc(NC(=O)C2Cc3c(-c4cccc(F)c4)ccnc3O2)cc1 (stereo not drawn) | nt | i | i | i | i | i
COc1cc2ccccc2cc1C(=O)N1CCN(c2nc3ccc(F)cc3s2)CC1 | nt | nt | nt | 14.6µM | nt | 16.4µM
O=C(NCc1ccccc1Cl)c1ccc(CSCc2cccc(F)c2)o1 | nt | nt | nt | ? | nt | 26µM
CCC(CC)C(=O)N(C)c1c(C)nc2c(OCC(=O)N(C)C)cccn12 | nt | i | ? | i | i | i
C[C@@H]1CN([C@@H](C)CO)C(=O)CCCn2nncc2CO[C@H]1CN(C)S(=O)(=O)c1ccc2ccccc2c1 | nt | i | i | ? | i | i
C=CCn1cc(C(=O)N2CCN(C)CC2)c(=O)c2cc(S(=O)(=O)N(CC)CC)ccc21 | i | i | i | i | i | i
Cc1ccc(CN2CCN(CCCn3cnc4c(OCc5ccccc5)ncnc43)CC2)cc1 | i | -54 | i | ? | i | 23µM
COc1ccc(N2CCN(CC(O)COc3ccc(F)cc3)CC2)cc1 (stereo not drawn) | i | i | i | i | i | ?
COc1ccc(N(CC(=O)NCc2ccco2)C(=O)CCC(=O)Nc2nccs2)c(OC)c1 | i | i | i | i | i | i
Cc1cc(NC(=O)Nc2ccc(F)c(Cl)c2)no1 | nt | i | i[9.24 µM] | i | i | i
COc1cc(/C=C(\C#N)c2nc3ccc(C)cc3[nH]2)ccc1OC(C)C | nt | nt | nt | i | nt | ?
CC(OC(=O)CC1Sc2ccccc2NC1=O)C(=O)N(C)Cc1ccccc1 (stereo not drawn) | i | i | i | 20.6µM | i | ?
Cc1cc(NC(=O)c2cccnc2Cl)ccc1NC(=O)c1cc2ccccc2o1 | i | i | i | 10µM | i | 9.2µM
SMILES | uPA generation | IL1B secr inh | HT1080NT lethal | DT40 TDP1 no CPT | HT1080 IDH1KD tx | DT40 TDP1 CPT
O=C(NCCc1ccccc1)c1cccc(N2CCCC2=O)c1 | ? | i | i | i | i | i
CCOc1cc2c(cc1O)C(=NOC)CC1C2CCC2(C)C(O)CCC12 (stereo not drawn) | i | i | 1.64µM | 0.82µM | 1.46µM | 0.92µM
CCN(CC)CC(C)CNC(=O)C1(O)c2ccccc2NC(=O)N1c1ccc(Cl)c(Cl)c1 (stereo not drawn) | i | i | i | i | i | i
O=C(NCCNC1CCC(c2ccccc2)CC1)c1ccc(F)cc1 (stereo not drawn) | nt | -69.9 | 20.6µM | ? | ? | ?
COC(CNC(=O)C(=O)NCC1CCCN1S(=O)(=O)c1cccs1)OC (stereo not drawn) | i | i | i | i | i | i
O=C(COC(=O)C1CCN(c2ccc(C(F)(F)F)cn2)CC1)NCc1ccccc1 | i | i | i | i | i | i
C=CCn1c(=O)c2c3c(sc2n2c(Nc4ccccc4)nnc12)CCCC3 | i | i | i | 10µM | i | 8.9µM
CC(C)(C)c1ccccc1NC(=O)CSc1nc(-c2cccs2)cc(C(F)(F)F)n1 | nt | nt | nt | ? | nt | 21µM
CCc1nnc(NC(=O)CSc2ccc(-c3ccccc3OC)nn2)s1 | i | i | i | i | i | i
Cc1cc(OCC(=O)Nc2ccc(CN3CCOCC3)cc2)c2c(C)cc(=O)oc2c1 | ? | i | i | 12µM | i | 18µM
COc1cc(/C=N/NC(=O)CCn2c3ccccc3c3ccccc32)ccc1O | i | ? | ? | 23.1µM | ? | ?
CCCn1c2ccccc2c2cnn(CC(=O)Nc3ccccc3OC)c(=O)c21 | nt | nt | nt | 15µM | nt | 23µM
COc1cc2oc(=O)cc(-c3ccc(-c4ccc(CO)cc4)cc3)c2c(OC)c1OC | i | i | i | 18.4µM | i | 20.6µM
C=CCOC(=O)N1CCC2CC1c1cc(-c3cccc(C)c3)ccc12 (stereo not drawn) | i | i | i | ? | i | ?
Ic1ccc(N2CCN(Cc3c[nH]c4ncccc34)CC2)cc1 | i | i | ? | 3.26µM | ? | 11.2µM
O=C(CCCCCNC(=O)c1ccccc1)C[N+](=O)[O-] | i | i | i | i | i | i
COCCN1C[C@@H](CO)O[C@@H](n2cnc3c(NCC(C)C)ncnc32)C1 | nt | i | i | i | ? | i
CCOC(=O)c1ccccc1NC(=O)COC(=O)Cc1ccccc1F | i | i | i | i | i | i
CC(C)N(C(=O)[C@H]1CC(CC(=O)NCc2cccc(C(F)(F)F)c2)C(=O)N2CCc3c([nH]c4ccccc34)[C@]12C)C(C)C (stereo partly drawn) | ? | ? | i | 23.1µM | i | 18.4µM
CC(C)OC(=O)/C(=C\c1cccc2ccccc12)NC(=O)c1ccccc1 | i | -79 | i | ? | i | ?
C=CCN1C(=O)C(O)(CC(=O)c2ccco2)c2cc(Br)ccc21 (stereo not drawn) | ? | i | ? | 5.2µM | ? | 2.3µM
Cc1cc(C(=O)N/N=C/c2ccc([N+](=O)[O-])cc2)c2ccccc2n1 | 2.82µM | i | 18.4µM | 3.26µM | 4.61µM | 2.91µM
